Laboratory results taken from PubChem BioAssay AID2685 (National Center for Advancing Translational Sciences (NCATS), 2010).
Screen size: about 320,000 compounds; about 2,100 (0.66%) were called active. About 53% were inconclusive and are not listed. Calls follow the shape of the dose curve; as a rule, active = well fitted inhibition curve with a large enough effect in the signal ratio, with a control signal flat (not every such curve was filed as active); inconclusive = small, poorly fitted or top-dose-only effect, or effect the other way, or a change in a side signal; inactive = flat fitted curve, though single readings scatter; the % refers to the signal ratio. For the sample, actives were picked, then their nearest neighbours and some compounds at random.

Assay: qHTS Assay for Lipid Storage Modulators in Drosophila S3 Cells;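 as to cell number change: cells counted by Cell Tracker Red CMTPX staining in the red channel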; as to lipid storage change, negative = inhibition: % is scaled to controls: 0 for no effect and ±100 for the full control effect
Conditions: BODIPY lipid droplet fluorescence, 18-24 h, cells fed with added oleic acid; cell number change: measured here: cell count max response; series mostly up to 46.1 µM; lipid storage change, negative = inhibition: at the top concentration
Procedure, shortened: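 Drosophila S3 cells loaded with oleic acid (400 uM, as added) and compounds at several concentrations; lipid droplets imaged by 488-nm laser-scanning cytometry, 500–530 nm intensity and object ratio to cell channel. Percent activity normalized to 20 uM Triacsin C.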
Potency is read from the fitted curve at half-maximal effect.

Structure (SMILES)	lipid storage change, negative = inhibition	cell number change [%]	outcome	Potency
COc1ccc(-n2nc3c(c2NC(=O)CCCl)CSC3)cc1	25.1% (inactive)	1.89		
CN(C(=O)CCCN1CCCC1=O)C1CCCN(Cc2ccccc2F)C1 (centres undefined)		6.08	inactive	
CNC(=O)c1ncoc1-c1ccc(Cl)cc1	1.92% (inactive)	12.8		
C(=N\N1CCN(Cc2ccccc2)CC1)/c1cccnc1	10.3% (inactive)	3.04		
O=C1/C(=C/c2cccs2)Cc2ccccc21	2.15% (inactive)	20.5		
Cc1ccc(NC(=O)CN2C(=O)NC(Cc3ccccc3)C2=O)cc1 (centres undefined)	14.8% (inactive)	2.72		
C[N+]1(CCC(=O)c2ccccc2)CCCCC1	-1.35% (inactive)	3.5		
COc1ccc(N2C(=O)c3ccccc3C2=O)cc1	19% (inactive)	2.95		
CC(C)Nc1nc2n(c(=O)n1)CCN2C(C)C		0.328		4.11 µM (active)
COc1ccc(CNC(=O)[C@H](C)NC(=O)C2CCN(S(=O)(=O)c3ccc(F)cc3)CC2)cc1		3.44		18.4 µM (active)
CC(C)(C)OC(=O)N1CCC(C(=O)O)CC1	3.97% (inactive)	14		
CCN(C(=O)COC(=O)CCCOc1ccccc1)c1c(N)n(Cc2ccccc2)c(=O)[nH]c1=O	-0.952% (inactive)	-12.5		
O=C(Nc1cnccn1)Nc1cccc(Cl)c1Cl	-1.85% (inactive)	-0.957		
COc1cc(NC(=O)CC2NCCNC2=O)cc(OC)c1 (centres undefined)	-4.51% (inactive)	2.74		
C=CCn1c(=O)c(C(=O)Nc2ccccc2O)c(O)c2ccccc21	6.29% (inactive)	3.13		
COc1cccc(C2/C(=C(\O)c3ccc4c(c3)OCCO4)C(=O)C(=O)N2CCN(C)C)c1 (centres undefined)	10.2% (inactive)	-19.5		
COc1ccc(NC(=O)CN2CCCN(S(=O)(=O)c3ccc(F)cc3)CC2)c(OC)c1	0.193% (inactive)	0.557		
Cn1c(OCc2ccc3c(c2)OCO3)nc2c1c(=O)n(Cc1ccc(Cl)c(Cl)c1)c(=O)n2C	-1.56% (inactive)	10.2		
Cc1ccccc1-n1c(SCC(=O)N2CCOCC2)nc(O)c(Cc2ccccc2)c1=O		15.6	inactive	
CN(C)S(=O)(=O)Nc1cc(F)cc(F)c1	-32.6% (inactive)	-8.31		
COc1ccc(NC(=O)CN(c2ccc([N+](=O)[O-])cc2)S(=O)(=O)c2ccccc2)c(OC)c1	5.04% (inactive)	-1.88		
COc1ccc(-n2c(=S)[nH]c3cc(C(=O)Nc4ccc(OC)c(OC)c4)ccc3c2=O)cc1		1.06	inactive	
Cc1ccc(NC(=O)N2CCN(C(=O)c3ccco3)CC2)cc1Cl	-0.198% (inactive)	-6.19		
N#Cc1ccc(COc2cccc3cccnc23)cc1		-22.2	inactive	

Structure (SMILES)	lipid storage change, negative = inhibition	cell number change [%]	outcome	Potency
O=[N+]([O-])c1ccc(-c2nc(-c3cccs3)c(-c3cccs3)[nH]2)cc1		7.44		23.1 µM (active)
CCc1nnc(NC(=O)CSc2nnc(C)n2CC2CCCO2)s1 (centres undefined)	22.4% (inactive)	6.32		
CCN(CC)C(=O)C(Oc1ccc(S(=O)(=O)N2CCCC2)cc1[N+](=O)[O-])c1ccccc1 (centres undefined)	-2.31% (inactive)	3.42		
O=C(O)CSc1nnc(-c2ccc(Cl)cc2Cl)n1-c1ccccc1		9.07	inactive	
COc1nc(OC)nc(N2CCC(C(=O)Nc3cccc4ccccc34)CC2)n1	14.5% (inactive)	-0.422		
Cc1ccc(-n2c(C)cc(/C=N/NC(=O)c3ccncc3)c2C)c(C)c1		-26.9		18.4 µM (active)
NC(=O)C1CCCN(Cc2ccc3ccccc3c2)C1 (centres undefined)		10.8	inactive	
O=C1CN(C(=O)CNC(=O)c2cccc(Cl)c2)c2ccccc2N1	0.224% (inactive)	17		
Cc1c(C#N)sc(C(N)=O)c1C	-3.02% (inactive)	10.5		
Cc1ccc(S(=O)(=O)N(C)C)cc1NC(=O)COC(=O)c1sc2cc(Cl)ccc2c1Cl		-27.1		1.46 µM (active)
Cc1c(NC(=O)c2n[nH]c(=O)c3ccccc23)c(=O)n(-c2ccccc2)n1C		5.44	inactive	
Cc1cc(C)nc(/N=C(\NC(=O)C(C)(C)C)Nc2ccccc2)n1	16.5% (inactive)	7.69		
Cn1c(SCC(N)=O)nnc1-c1ccc(C(C)(C)C)cc1	-7.75% (inactive)	-9.51		
COC(=O)[C@H](CCSC)NC(=O)Nc1ccc(C)c(C)c1		-12.2		5.17 µM (active)
O=C1c2ccccc2C(=O)N1CCCOc1ccccc1		-1.01	inactive	
Cc1ccccc1CN1CCNC1=O			inactive	
O=C(NCC1CCCO1)c1ccc(NC(=O)c2ccc([N+](=O)[O-])cc2)cc1 (centres undefined)	5.72% (inactive)	13.2		
C/C=C(\CS(=O)(=O)c1ccccc1)S(=O)(=O)c1ccccc1		-14.9		5.17 µM (active)
CCOc1c(N2CC(C)OC(C)C2)c(=O)c1=O (centres undefined)	-2.8% (inactive)	-16.5		
O=C(COC(=O)CCOc1ccccc1)NCCC1=CCCCC1	10.3% (inactive)	10.9		
Cc1cc(=O)oc2c3c(cc(OCC(=O)N4CCC(C(=O)O)CC4)c12)OC(C)(C)CC3	-0.64% (inactive)	22.1		
Brc1ccccc1OCCCN1CCCCCC1	-11.1% (inactive)	5.41		
CCCN(CC(=O)Nc1ccccc1OC)C(=O)CCC(=O)c1ccc(F)cc1		-6.3		0.82 µM (active)
Cc1ccc(S(=O)(=O)Nc2cccc(-c3ccc4nncn4n3)c2)cc1	-0.542% [at 0.0737 µM] (inactive)			

Structure (SMILES)	lipid storage change, negative = inhibition	cell number change [%]	outcome	Potency
CC1(C)CC2CC(C)(CN2C(=O)Cc2ccccc2)C1 (centres undefined)		-11.2	inactive	
CC(=O)NCc1cc(-c2ccc(Cl)cc2)no1	0.337% [at 9.22 µM] (inactive)	-2.06		
N#CCOc1ccccc1/C=C/c1nc2ccccc2c(=O)[nH]1		5.41		0.82 µM (active)
COc1ccc(NC(=O)C2CCCN(S(=O)(=O)c3cccnc3)C2)c(OC)c1 (centres undefined)	-0.456% (inactive)	12.4		
CC(=O)NCC(=O)N(Cc1ccco1)C1(C(=O)NC2CCCC2)CCCCC1	1.93% (inactive)	17.4		
CCC(C(=O)NC1CCCCC1)N(Cc1cccs1)C(=O)c1snc(C(N)=O)c1N (centres undefined)	23.1% (inactive)			
CC1=CC(=Nc2c(C)n(C)n(-c3ccccc3)c2=O)C=CC1=O	-9.72% (inactive)	4.9		
CC1CCN(S(=O)(=O)c2ccc3ccccc3c2)CC1		5.85		3.26 µM (active)
O=C(N/N=C/c1ccncc1)c1ccc2c(c1)OCO2	5.26% (inactive)	-3.13		
CCn1c2ccc(C)cc2c2nc3cc(C(=O)O)ccc3nc21	-18% (inactive)	-5.53		
CCCS(=O)(=O)c1nc(S(=O)(=O)c2ccc(C)cc2)c(N2CCC3(CC2)OCCO3)s1	17.8% (inactive)	-26.8		
CCOC(=O)c1sc(N2N=C(C)/C(=C\c3ccc(OCC(=O)OC)cc3)C2=O)nc1C	-3.19% (inactive)	0.316		
CC(C)Cn1c(CCCNC(=O)c2ccco2)nc2ccccc21			inactive	
COc1ccc(NC2CCCN(C(=O)CCN3CCCC3=O)C2)cc1 (centres undefined)	8.07% (inactive)	24.3		
O=C(CCc1c[nH]c2ccccc12)OCc1cccc([N+](=O)[O-])c1		0.451		5.8 µM (active)
O=C(COC(=O)c1ccccn1)NCc1ccccc1Cl	-5.2% (inactive)			
CCCS(=O)(=O)c1nc(S(=O)(=O)c2ccc(C)cc2)c(N2CCC(C)CC2)s1			inactive	
CC(=O)Nc1cccc(C(=O)NC(C)c2ccc(S(N)(=O)=O)cc2)c1 (centres undefined)		21.3		1.64 µM (active)
CCOC(=O)c1cc(C(=O)NN)c(=O)[nH]c1C	-8.78% (inactive)	-9.94		
Cc1nc(N2CCN(c3ccccc3O)CC2)c2c(-c3ccccc3)csc2n1		-4.5		4.11 µM (active)
CC(C)Nc1nc(NC(C)C)nc(SCC(N)=O)n1		-10.2	inactive	
Cc1ccc(C(=O)NCC(c2ccco2)N2CCCCC2)s1 (centres undefined)	0.161% (inactive)	20.8		
Cc1ccc(N(C(=O)CCC(=O)Nc2cc(C)on2)C(C(=O)NC2CCCC2)c2ccccc2)cc1 (centres undefined)		-13.1	inactive	
O=C(CCCOc1ccccc1)Nc1cccc(S(=O)(=O)N2CCCCCC2)c1		-1		0.651 µM (active)

Structure (SMILES)	lipid storage change, negative = inhibition	cell number change [%]	outcome	Potency
O=C(Nc1ccc(Cl)cn1)Nc1ccc(Cl)cn1			inactive	
CCCC(=O)Nc1nc(C(=O)OCC)cs1	-10.7% (inactive)	-4.4		
CCc1c(O)nc(SCC(=O)Nc2ccccc2OC)n(-c2ccccc2C)c1=O			inactive	
CCOc1ccc(OCCN2CCCCC2)cc1	-4.06% (inactive)	-0.326		
C/C=C/COC(=O)C1=C(C)NC(=O)NC1c1ccc2c(c1)OCO2 (centres undefined)		9.12	inactive	
Cc1nn(CC(=O)Nc2ccc(S(=O)(=O)N(C)C)cc2)c(C)c1[N+](=O)[O-]	11.6% (inactive)	9.05		
O=C(NC1CC1)c1ccc(S(=O)(=O)NCC2CCCCC2)cc1	1.43% (inactive)	6.17		
CCOc1ccc(CCNC(=O)c2cccc(S(=O)(=O)N3CCN(C(C)=O)CC3)c2)cc1OCC	-10.5% (inactive)	-4.38		
CCOC(=O)COc1nc2c(c(-c3ccco3)c1C#N)CCc1ccccc1-2	2.63% (inactive)	3.1		
Cc1cccn2c(CN(C)CC3Cc4ccccc4O3)c(C(=O)N3CCCCC3)nc12 (centres undefined)	6.24% (inactive)	-1.06		
Cc1ccc(S(=O)(=O)N2CC(=O)Nc3ccccc32)c(C)c1NS(C)(=O)=O	-1.89% (inactive)	-8.89		
COc1cc(NC(=O)c2ccc3nsnc3c2)cc(OC)c1OC		3.44	inactive	
CCOC(=O)c1c[nH]c2c(C)cc(C)cc2c1=O	-5.71% (inactive)	-13.9		
COc1ccc(CNS(=O)(=O)c2ccc(-n3cnnn3)c(C)c2)cc1		-1.28		18.4 µM (active)
CCCn1c(N)c(C(=O)CN(C)CC(=O)Nc2ccccc2C(F)(F)F)c(=O)[nH]c1=O		-17.2		7.31 µM (active)
O=C(CCNS(=O)(=O)c1ccccc1F)N1CCN(C(c2ccccc2)c2ccccc2)CC1				23.1 µM (active)
CN1C(=S)SC(C)(NO)C1(C)C (centres undefined)		-11.6		5.17 µM (active)
COc1ccc(N2C(=O)[C@@H]3Cc4ccccc4CN3C2=O)cc1	13.6% (inactive)	-10.6		
O=C(NCC1CCCO1)c1ccc(NS(=O)(=O)c2cccc([N+](=O)[O-])c2)cc1 (centres undefined)	-23.3% (inactive)	5.5		
O=C(Nc1ncccn1)c1ccc([N+](=O)[O-])o1	-14.6% (inactive)	-11.9		
Cc1ccc(C(=O)Nc2ccc(N3CCN(C)CC3)cc2)cc1C	-16.1% (inactive)	4.5		
COC(=O)c1cc2c(=O)c3ccccc3oc2nc1C	-1.05% (inactive)	21.3		
